# TMEM16A inh – blocks the mouse calcium-activated chloride channel TMEM16A. HEK293 TMEM16A/YFP iodide influx fluorescence, ionomycin. AID 588511. normalized B-score (activity score, 25-100; higher = stronger inhibition) at 10 µM. Q8BHY3. 310,000 tested, 1.2% active;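 active = ratio plate-corrected score three or more library SD toward inhibition, starting fluorescence score within five deviations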;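 note: score derived from kinetic fluorescence span divided by baseline fluorescence per well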
# Target sequence (Q8BHY3 whole entry, looked up): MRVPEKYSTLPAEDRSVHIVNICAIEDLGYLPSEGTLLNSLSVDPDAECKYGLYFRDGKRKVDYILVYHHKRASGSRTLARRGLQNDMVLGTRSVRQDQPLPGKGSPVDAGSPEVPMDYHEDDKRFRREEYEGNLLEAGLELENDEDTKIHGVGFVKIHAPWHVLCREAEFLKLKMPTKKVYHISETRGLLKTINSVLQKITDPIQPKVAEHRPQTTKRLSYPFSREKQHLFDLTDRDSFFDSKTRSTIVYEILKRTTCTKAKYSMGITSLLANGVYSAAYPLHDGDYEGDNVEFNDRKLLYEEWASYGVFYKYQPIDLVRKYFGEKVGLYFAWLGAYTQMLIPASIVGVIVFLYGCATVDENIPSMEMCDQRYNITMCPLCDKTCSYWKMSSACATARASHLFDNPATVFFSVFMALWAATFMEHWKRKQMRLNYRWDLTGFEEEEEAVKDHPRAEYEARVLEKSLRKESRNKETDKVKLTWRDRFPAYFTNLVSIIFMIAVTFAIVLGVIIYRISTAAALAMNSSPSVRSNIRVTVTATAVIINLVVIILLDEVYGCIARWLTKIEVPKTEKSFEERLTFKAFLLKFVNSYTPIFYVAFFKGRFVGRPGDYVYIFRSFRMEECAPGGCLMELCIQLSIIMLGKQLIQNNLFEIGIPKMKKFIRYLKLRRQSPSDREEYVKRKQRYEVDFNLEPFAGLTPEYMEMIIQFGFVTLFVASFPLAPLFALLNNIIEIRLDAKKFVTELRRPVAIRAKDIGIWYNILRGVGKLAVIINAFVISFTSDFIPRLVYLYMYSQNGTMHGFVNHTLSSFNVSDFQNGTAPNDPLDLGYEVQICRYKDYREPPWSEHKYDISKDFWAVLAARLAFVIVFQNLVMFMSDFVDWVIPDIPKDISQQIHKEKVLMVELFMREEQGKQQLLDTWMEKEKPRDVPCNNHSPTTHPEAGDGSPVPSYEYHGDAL
# CHT PAM – human CHT allosteric activation. Q9GZV3. CHT-expressing cells, membrane potential dye, choline EC20; active compounds read high; LV-AA mutant CHT in HEK293 cells. B-score at 10 µM. 310,000 tested, 0.49% active;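 active = initial fluorescence not abnormally high and integrated response B-score, plate-corrected, over 3 SD above library mean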
# CHT inh – inhibits the human high affinity choline transporter; CHT-expressing cells, membrane potential dye, choline response; active compounds read low; B-score at 10 µM; AID 488975; Q9GZV3; 310,000 tested, 0.86% active;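 active = B-score over 3 SD under the library average, and starting fluorescence ratio not unusually high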;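 note: choline stimulus applied at its EC90 after an EC20 pre-addition; B-score computed on integrated fluorescence ratio after choline addition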
# ANO1 activ – activates or potentiates the mouse TMEM16A chloride channel; AID 623877; B-score at 10 µM; HEK293 TMEM16A/YFP-H148Q/I152L, iodide quench fluorescence; active compounds read low; Q8BHY3; 340,000 tested, 0.3% active;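 active = fluorescence-ratio B-score plate-corrected deviation score at least 3 library SD below zero, with starting fluorescence score within 5 deviations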;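 note: channel opened by trigger with iodide after compound preincubation; score built on the fluorescence ratio of max minus min over baseline; more negative score means more quench and so TMEM16A activation or potentiation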
# IDE cell activ – boosts human insulin-degrading enzyme activity in HEK cells; P14735; FAbeta-B cleavage, fluorescence polarization; 0% vehicle, 100% cell-free pure enzyme wells; activation, % at 5.96 µM; 340,000 tested, 0.073% active; AID 493087;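 active = activation above the mean of all tested compounds plus 3 SD, set per screening campaign, cut at about 17% in these data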
# IDE inh – cellular human IDE inhibition | inhibition, % at 5.59 µM | AID 434962 | HEK cells, FAbetaB cleavage, fluorescence polarization | P14735 | 320,000 tested, 0.41% active;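 active = percent inhibition above the average of all tested compounds plus 3 SD, set per screening campaign, cut at about 16% in these data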;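 note: IDE supplied by intact live HEK cells; FP after avidin binding of uncleaved biotin substrate so inhibition keeps polarization high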
# CHT block conf – human CHT inhibition, confirmatory screen; AID 493221; 2,400 tested, 70% active; CHT-expressing cells, choline membrane potential dye; LV-to-AA substituted CHT, HEK293 cells; CHT activity remaining % of control (active compounds read low), % at 10 µM; shares compounds with CHT inh;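 active = choline transporter activity left, mean of duplicates at 10 µM, below buffer-only control mean minus 3 SD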;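 note: depolarization triggered by choline at its EC90 following an EC20 pre-addition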
# HEK293 CHT ctr – CHT inhibitor counter-screen hit in parental HEK293 cells; shares compounds with CHT inh; membrane potential dye, choline response; active = decrease or increase beyond buffer ±3SD; membrane potential ratio readout (active if shifted either direction beyond buffer ±3SD; no single direction) at 10 µM; 2,400 tested, 4% active; AID 493222;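 note: parental cells lack the transporter so any hit is non-specific; ratio is peak minus trough fluorescence over baseline after EC90 choline challenge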
# CHT act confirm – confirmation of human choline transporter (CHT) activators | shares compounds with CHT PAM | CHT-expressing cells, membrane potential dye fluorescence (FDSS); % of choline EC20–EC90 response window; HEK293 expressing CHT LV-AA mutant; choline added at its EC20 | activation, % at 10 µM | 2,500 tested, 91% active;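 active = primary screen active, with duplicate mean activation above negative control mean plus 3 SD, cut at about 11% in these data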
# HEK293 MP dye – counter-screen for CHT activators: effect in parental HEK293 cells; shares compounds with CHT PAM; 2,500 tested, 62% active; membrane potential dye fluorescence (FDSS); measured after EC20 choline addition; ratio readout change at 10 µM, hits read low;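 active = duplicate-averaged ratio beyond 3 SD from buffer wells, up or down, though filed actives are nearly all decreases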
# TMEM16A reconf – re-confirmation of mouse TMEM16A chloride channel inhibitors | shares compounds with TMEM16A inh | HEK293 TMEM16A/YFP-H148Q, iodide quench fluorescence; ionomycin added to raise cell calcium | inhibition, % at 10 µM | 2,300 tested, 39% active;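 active = mean duplicate percent inhibition, scaled so buffer wells are 0 and the reference blocker 100, over three buffer SD above buffer mean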
# HEK293 Ca mobil – counter-screen for TMEM16A inhibitors: effect on calcium mobilization | 2,300 tested, 2% active | shares compounds with TMEM16A inh | calcium response (% of ionomycin), % at 10 µM | TMEM16A/YFP HEK293, Fluo4 calcium mobilization;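 active = duplicate-averaged calcium signal over 20% of the ionomycin maximum, relative to buffer baseline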;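 note: each well's signal is peak minus trough fluorescence divided by its pre-addition baseline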
# YFP-HEK293 quench – counter-screen for TMEM16A inhibitors: effect in parental YFP-HEK293 cells; shares compounds with TMEM16A inh; iodide YFP quench, ionomycin; YFP ratio F(max-min)/F0 at 10 µM; 2,300 tested, under 10 active;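 active = yellow fluorescent protein signal ratio exceeding the buffer control mean by over 5 SD of those controls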;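 note: ratio is mean of duplicate wells from kinetic YFP trace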
# ClC-1 inh – rat ClC-1 inhibition, TMEM16A specificity screen; 2,300 tested, under 10 active; CHO ClC-1-YFP, iodide influx fluorescence quench; iodide control reads 0, buffer control 100; ratio percent, % at 10 µM; shares compounds with TMEM16A inh;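 active = duplicate-mean ratio percent above the mean of iodide-only control wells, which defines zero, plus 5 of their SD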;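 note: higher percent means stronger block of ClC-1 iodide influx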
# Numbers stand for hits; – = inactive; · = no result shown. In the library only some 2.7% were active in any assay of this set; here they are far more common.
SMILES,TMEM16A inh,CHT PAM,CHT inh,ANO1 activ,IDE cell activ,IDE inh,CHT block conf,HEK293 CHT ctr,CHT act confirm,HEK293 MP dye,others
C[n+]1ccc(-c2ccccc2)c2ccccc21,–,8.55,–,–,–,–,·,·,85.0,-70,
CSc1nc(N2CCN(C)CC2)c2ccccc2n1,–,6.33,–,–,–,–,·,·,46.7,-67.8,
Cc1cnc[nH]1,·,·,·,–,–,–,·,·,·,·,
c1ccc2c(CN3CCCCCCC3)c[nH]c2c1,–,–,-10.5,–,–,–,2.7%,–,·,·,
CC[C@@H](O)C[C@H]1CCC[C@@]2(C[C@@H]3OC(=O)/C=C/[C@@](C)(O)[C@@H](O)[C@H](C)[C@@H](O)[C@H](OC4CCC(N(C)C)C(C)O4)[C@@H](O)[C@](C)(O)CCCCC/C=C/[C@@H]4CC(C)(C)O[C@@]4(O)C[C@H](O2)[C@H]3C)O1 (stereo partly drawn),·,·,·,–,–,·,·,·,·,·,
CC(C)OC(=O)c1c(N)n(CC2CCCO2)c2nc3ccccc3nc12 (stereo not drawn),–,–,–,–,–,–,·,·,·,·,
Cc1sc2ccccc2c1CC1=NCCN1,–,7.8,–,–,–,–,·,·,45.8,-50,
Oc1ccc(-[n+]2c(-c3ccccc3)cc(-c3ccccc3)cc2-c2ccccc2)cc1,–,9.77,–,–,–,–,·,·,80.4,-26,
C[n+]1c(-c2ccccc2)cc(-c2ccc(O)cc2)cc1-c1ccccc1,–,6.96,–,–,–,–,·,·,55.4,-57.6,
C[N+](C)(N)CCOC(=O)C(O)(c1ccccc1)C1CCCCC1 (stereo not drawn),–,–,–,–,–,–,·,·,·,·,
Cn1ncc(Cl)c1C(=O)N1CCC2(CC1)OCCO2,–,–,–,–,–,–,·,·,·,·,
Cc1ccc(-c2cc(-c3ccccc3)cc(-c3ccccc3)[n+]2-c2ccccc2C(=O)O)cc1,–,–,–,–,–,–,·,·,·,·,
CNc1cc(N2CCNCC2)ccc1[N+](=O)[O-],–,–,–,–,–,–,·,·,38.5,-48.8,
CC(=NNC(=S)N1CC2CCC(CC2)C1)c1nccs1,·,·,·,–,–,·,·,·,·,·,
Nc1c(C(=O)OC2CCCCC2)c2nc3ccccc3nc2n1CC1CCCO1 (stereo not drawn),100,–,-8.64,–,–,–,50.7%,–,·,·,TMEM16A reconf=–;HEK293 Ca mobil=–;YFP-HEK293 quench=–;ClC-1 inh=–
COc1cc2c(cc1OC)-c1c3c(cc4c1[C@@H](C2)N(C)CC4)OCO3,–,–,–,–,–,–,·,·,41.8,-48,
O=C1NC(=O)N(c2ccc(Cl)cc2)C(=O)/C1=C/c1coc2ccc(O)cc2c1=O,–,–,-5.87,–,–,–,58.6%,–,·,·,
Brc1ccc2c(c1)C(OC1CN3CCC1CC3)c1ccccc1CS2 (stereo not drawn),–,–,-6.53,–,–,–,34.3%,–,·,·,
CCCCCn1c(=O)c(C(=O)Nc2ncccc2C)c(O)c2ccccc21,–,–,–,–,–,–,·,·,·,·,
Cc1cc(N2CCN(C)CC2)nc2ccccc12,–,7.02,–,–,–,–,·,·,48.9,-50.5,
COCCCN1Cc2ccccc2C1=N,–,–,–,–,–,–,·,·,·,·,
C=CCn1c(O)c(C(CC)=NC(C)c2ccccc2)c(=O)[nH]c1=O (stereo not drawn),–,–,-4.99,–,–,–,48.8%,–,·,·,
COCCNC(=O)Cn1cc(/C=C2\C(=O)NC(=O)N(c3ccccc3F)C2=O)c2ccccc21,–,–,–,–,–,–,·,·,·,·,
NC(N)=Nc1ccc2[nH]c3c(c2c1)C[C@@]1(O)[C@H]2Cc4ccc(O)c5c4[C@@]1(CCN2CC1CC1)[C@H]3O5,–,8.32,–,–,–,–,·,·,11.5,-32.8,
O=[N+]([O-])c1ccc(-[n+]2c(-c3ccccc3)cc(-c3ccccc3)cc2-c2ccccc2)cc1,–,–,–,–,–,–,·,·,65.6,-28.1,
SMILES,TMEM16A inh,CHT PAM,CHT inh,ANO1 activ,IDE cell activ,IDE inh,CHT block conf,HEK293 CHT ctr,CHT act confirm,HEK293 MP dye,others
COC(=O)C1=C(c2ccc(OC)c(OC)c2)C[C@@H]2CC[C@H]1N2C(=O)NCc1ccco1,·,·,·,–,–,–,·,·,·,·,
CCC(=NCCc1c[nH]c2ccccc12)c1c(O)n(C)c(=O)n(C)c1=O,100,–,-5.71,–,–,–,–,–,·,·,TMEM16A reconf=19.0%;HEK293 Ca mobil=–;YFP-HEK293 quench=–;ClC-1 inh=–
CC(C)OCCCNC(=O)c1c(N)n(CC2CCCO2)c2nc3ccccc3nc12 (stereo not drawn),–,–,-5.07,–,–,–,–,–,·,·,
CCCNC(=O)N1[C@H]2CC[C@@H]1C(C(=O)OC)=C(c1ccc3ccccc3c1)C2,·,·,·,–,–,–,·,·,·,·,
O=c1cccc2n1CC1CC2CN(Cc2cccc(Cl)c2Cl)C1 (stereo not drawn),–,–,-5.39,–,–,–,64.8%,–,·,·,
Clc1cc(I)cc(Cl)c1NC1=NCCN1,–,–,-6.99,–,–,–,6.0%,–,·,·,
COc1ccc(-n2c(-c3ccccc3[N+](=O)[O-])nc3ccccc3c2=O)cc1,–,–,–,–,–,·,·,·,·,·,
Cc1cccc(N=C2c3cc([N+](=O)[O-])ccc3-c3c2cc([N+](=O)[O-])cc3[N+](=O)[O-])c1,·,·,·,–,–,·,·,·,·,·,
Cc1cccc(CCNCc2cc3ccc(C)cc3[nH]c2=O)c1,–,–,–,–,–,–,·,·,·,·,

# From PubChem BioAssay
